This is an account of results in ChEMBL document CHEMBL5606460, “ASAP - DENV-2 NS2B-NS3 protease fluorescence single point” (2024).

This assay concerns the target Genome polyprotein (dengue virus type 2) (UniProt P29990).
Where [1] appears, read: Thailand/16681/1984, Concentration 25.0 uM, Number of replicates 1.0.

The campaign covered roughly 2,000 compounds. About 110 (5.5%) showed an effect of 50% or more. Only a selection was taken, and strong results are over-represented in it overall.

One may read the inhibition as the drop in the measured response relative to a control, in per cent. On to `CCCCCC(=O)N[C@H](C(=O)NCc1ccc(NC(=N)N)cc1)c1ccc(OCc2ccccc2)cc1`, for which the inhibition runs as follows: (Thailand/16681/1984, Concentration 49.5 uM, Number of replicates 2.0, Standard deviation 0.35669280924008506 %) 0.374%; (Thailand/16681/1984, Concentration 99.01 uM, Number of replicates 2.0, Standard deviation 0.1951319007042223 %) 2.1%; (Thailand/16681/1984, Concentration 198.0 uM, Number of replicates 2.0, Standard deviation 2.320076788942105 %) 11.9%.

For the compound `NC(=O)c1cccc(NC(=O)[C@@H](NC(=O)OCc2ccccc2)c2ccc(OCc3ccccc3)cc2)c1`, the inhibition runs as follows: (Thailand/16681/1984, Concentration 49.5 uM, Number of replicates 2.0, Standard deviation 9.041969593425012 %) 3.65%; (Thailand/16681/1984, Concentration 99.01 uM, Number of replicates 2.0, Standard deviation 1.1271011381219709 %) 9.06%; (Thailand/16681/1984, Concentration 198.0 uM, Number of replicates 2.0, Standard deviation 1.277025907644923 %) 16%.

For `NCc1cccc(NC(=O)[C@@H](NC(=O)OCc2ccccc2)c2ccc(F)c(F)c2)c1`, the inhibition by setting is: (Thailand/16681/1984, Concentration 49.5 uM, Number of replicates 2.0, Standard deviation 1.4013065114851189 %) -6.54%; (Thailand/16681/1984, Concentration 99.01 uM, Number of replicates 2.0, Standard deviation 2.1722806038563465 %) -6.15%; (Thailand/16681/1984, Concentration 198.0 uM, Number of replicates 2.0, Standard deviation 2.359590386651735 %) -2.47%.

Consider `CCCCCC(=O)N[C@H](C(=O)NCc1ccc(N)nc1)c1ccc(OCc2ccccc2)cc1`, for which the inhibition was -5.35% (Thailand/16681/1984, Concentration 49.5 uM, Number of replicates 2.0, Standard deviation 0.5514996049599625 %); 2.25% (Thailand/16681/1984, Concentration 99.01 uM, Number of replicates 2.0, Standard deviation 6.42872691267386 %); -1.4% (Thailand/16681/1984, Concentration 198.0 uM, Number of replicates 2.0, Standard deviation 0.7744386054656718 %).

With `NCc1cccc(NC(=O)[C@@H](NC(=O)OCc2ccccc2)c2ccc(OCc3ccccc3)cc2)c1`, the inhibition worked out at 99.8% (Thailand/16681/1984, Concentration 49.5 uM, Number of replicates 2.0, Standard deviation 0.05193031216203084 %); 99.8% (Thailand/16681/1984, Concentration 99.01 uM, Number of replicates 2.0, Standard deviation 0.07343936624368645 %); 99.6% (Thailand/16681/1984, Concentration 198.0 uM, Number of replicates 2.0, Standard deviation 0.025182910572653226 %).

As for `NCc1cccc(NC(=O)[C@@H](NC(=O)OCc2ccccc2)c2ccc(Br)cc2)c1`, the inhibition reads like this: (Thailand/16681/1984, Concentration 49.5 uM, Number of replicates 2.0, Standard deviation 0.0939294781157427 %) -4.11%; (Thailand/16681/1984, Concentration 99.01 uM, Number of replicates 2.0, Standard deviation 0.02096957442071617 %) 99.8%; (Thailand/16681/1984, Concentration 198.0 uM, Number of replicates 2.0, Standard deviation 0.044447729264800756 %) 99.8%.

Take `NCc1cccc(NC(=O)[C@@H](NC(=O)OCc2ccccc2)c2ccc(F)cc2)c1`: the inhibition (Thailand/16681/1984, Concentration 49.5 uM, Number of replicates 2.0, Standard deviation 2.4011437232418986 %) is -4.62%; the inhibition (Thailand/16681/1984, Concentration 99.01 uM, Number of replicates 2.0, Standard deviation 1.9050608177527883 %) was -3.96%; the inhibition (Thailand/16681/1984, Concentration 198.0 uM, Number of replicates 2.0, Standard deviation 2.2061626239616485 %) is -3.52%.

Consider `O=Cc1ccc(N2CCC(C(=O)N3CCC(=C4c5ccc(Cl)cc5CCc5cccnc54)CC3)CC2)cc1`, for which, under setting [1], the inhibition was -7.77%.

Take `Cc1cc(CO)c2cccc(Cc3cccc(C(=O)N4CC[C@@H](O)C4)c3)c2n1`: the inhibition (Thailand/16681/1984, Concentration 49.95 uM, Number of replicates 2.0, Standard deviation 0.8940031033980441 %) was -6.42% and the inhibition (Thailand/16681/1984, Concentration 99.9 uM, Number of replicates 2.0, Standard deviation 1.7851314545528572 %) is -4.22%.

`Cc1cc(NC(=O)c2[nH]c([C@H]3CCCNC3)nc2C)n[nH]1`: the inhibition is, setting by setting: (Thailand/16681/1984, Concentration 49.5 uM, Number of replicates 2.0, Standard deviation 0.1819338679741269 %) -0.694%; (Thailand/16681/1984, Concentration 99.01 uM, Number of replicates 2.0, Standard deviation 0.4335851561467917 %) -1.03%; (Thailand/16681/1984, Concentration 198.0 uM, Number of replicates 2.0, Standard deviation 0.7148425402027826 %) -1.18%.

Take `O=Cc1ccc(N2CCC(C(=O)Nc3nnc(Cl)cc3Br)CC2)cc1`: under setting [1], the inhibition stood at 33%.

For `Cc1cc(CO)c2cccc(Cc3cccc(NC(=O)c4cccc(Cn5cncn5)c4)c3)c2n1`, the inhibition was -2.36% (Thailand/16681/1984, Concentration 49.95 uM, Number of replicates 2.0, Standard deviation 0.03445572300723204 %) and 1.37% (Thailand/16681/1984, Concentration 99.9 uM, Number of replicates 2.0, Standard deviation 1.2505418184916173 %).

As for `O=Cc1ccc(N2CCC(C(=O)NCC(=O)c3ccccc3F)CC2)cc1`, under setting [1], the inhibition came to 12.6%.

On to `O=Cc1ccc(N2CCC(C(=O)N[C@@H]3CCCN(Cc4ccccc4)C3)CC2)cc1`, for which, under setting [1], the inhibition came to 13.3%.

For `CSCC[C@H](NC(=O)OC(C)(C)C)C(=O)N1CCC[C@H]1C(=O)N1CCNCC1`, the inhibition runs as follows: (Thailand/16681/1984, Concentration 49.5 uM, Number of replicates 2.0, Standard deviation 0.18656479510110988 %) -1.01%; (Thailand/16681/1984, Concentration 99.01 uM, Number of replicates 2.0, Standard deviation 0.6673278690655411 %) -1.03%; (Thailand/16681/1984, Concentration 198.0 uM, Number of replicates 2.0, Standard deviation 0.6237960118923063 %) -0.61%.

Regarding `CNC(=O)C[C@@H](C)NS(=O)(=O)c1ccc(Oc2ccccc2Cl)cc1`, the inhibition reads like this: (Thailand/16681/1984, Concentration 49.5 uM, Number of replicates 2.0, Standard deviation 1.3030195128486834 %) 0.058%; (Thailand/16681/1984, Concentration 99.01 uM, Number of replicates 2.0, Standard deviation 1.4693139392091605 %) 1.01%; (Thailand/16681/1984, Concentration 198.0 uM, Number of replicates 2.0, Standard deviation 0.5754244321045655 %) 1.94%.

For `CCN(Cc1cnn(CC)c1)C(=O)C1CCN(c2ccc(C=O)cc2)CC1`, the inhibition under setting [1] worked out at 12.7%.

`NCc1cccc(CNC(=O)[C@@H](NC(=O)OCc2ccccc2)c2ccc(OCc3ccccc3)cc2)c1`: the inhibition reads like this: (Thailand/16681/1984, Concentration 49.5 uM, Number of replicates 2.0, Standard deviation 0.05305782465339428 %) 100%; (Thailand/16681/1984, Concentration 99.01 uM, Number of replicates 2.0, Standard deviation 0.03132758391075349 %) 99.6%; (Thailand/16681/1984, Concentration 198.0 uM, Number of replicates 2.0, Standard deviation 0.04155072348555595 %) 99.5%.

Turning to `NCc1ccc(NC(=O)[C@@H](NC(=O)OCc2ccccc2)c2ccc(OCc3ccccc3)cc2)cc1`, the inhibition is 1.85% (Thailand/16681/1984, Concentration 49.5 uM, Number of replicates 2.0, Standard deviation 0.2921733335266154 %); 1.48% (Thailand/16681/1984, Concentration 99.01 uM, Number of replicates 2.0, Standard deviation 0.5182536650923871 %); 1.92% (Thailand/16681/1984, Concentration 198.0 uM, Number of replicates 2.0, Standard deviation 0.5806748336109616 %).

Regarding `O=C(N[C@H](C(=O)O)c1ccc(OCc2ccccc2)cc1)OCc1ccccc1`, the inhibition came to 1.16% (Thailand/16681/1984, Concentration 49.5 uM, Number of replicates 2.0, Standard deviation 1.5755205914644184 %); 3.53% (Thailand/16681/1984, Concentration 99.01 uM, Number of replicates 2.0, Standard deviation 1.1157080020325059 %); 10.6% (Thailand/16681/1984, Concentration 198.0 uM, Number of replicates 2.0, Standard deviation 0.14215963415330513 %).

`Cc1cc(CO)c2cccc(CC(=O)NCc3ccc(S(N)(=O)=O)cc3)c2n1`: the inhibition reads like this: (Thailand/16681/1984, Concentration 49.95 uM, Number of replicates 2.0, Standard deviation 1.717051818740604 %) 21.3%; (Thailand/16681/1984, Concentration 99.9 uM, Number of replicates 2.0, Standard deviation 5.294472274247832 %) 43.7%.

For `Cc1cc(CO)c2cccc(CC(=O)N(c3ncccn3)S(=O)(=O)c3ccc(N)cc3)c2n1`, the inhibition by setting is: (Thailand/16681/1984, Concentration 49.95 uM, Number of replicates 2.0, Standard deviation 0.013152514133703636 %) 99.6%; (Thailand/16681/1984, Concentration 99.9 uM, Number of replicates 2.0, Standard deviation 0.02076996694616858 %) 99.4%.

`Cc1cc(CO)c2cccc(Cc3cccc(C(=O)N(c4ncccn4)S(=O)(=O)c4ccc(N)cc4)c3)c2n1`: the inhibition (Thailand/16681/1984, Concentration 49.95 uM, Number of replicates 2.0, Standard deviation 1.2554851591331873 %) was 27.5% and the inhibition (Thailand/16681/1984, Concentration 99.9 uM, Number of replicates 2.0, Standard deviation 1.7606970720097574 %) turned out to be 55.5%.

Take `Cc1cc(CO)c2cccc(Cc3ccccc3C(=O)N(c3ncccn3)S(=O)(=O)c3ccc(N)cc3)c2n1`: the inhibition is, setting by setting: (Thailand/16681/1984, Concentration 49.95 uM, Number of replicates 2.0, Standard deviation 1.284948840815395 %) 27.7%; (Thailand/16681/1984, Concentration 99.9 uM, Number of replicates 2.0, Standard deviation 0.4850893215235289 %) 47.5%.

Turning to `Cc1cc(CO)c2cccc(Cc3cccc(C(=O)NCc4ccc(S(N)(=O)=O)cc4)c3)c2n1`, the inhibition by setting is: (Thailand/16681/1984, Concentration 49.95 uM, Number of replicates 2.0, Standard deviation 0.214877109175697 %) 5.4%; (Thailand/16681/1984, Concentration 99.9 uM, Number of replicates 2.0, Standard deviation 0.2579967069502225 %) 18%.

In the case of `Cc1cc(CO)c2cccc(NC(=O)NCc3ccc(N)cc3)c2n1`, the inhibition is, setting by setting: (Thailand/16681/1984, Concentration 49.95 uM, Number of replicates 2.0, Standard deviation 1.081774899946809 %) 4.55%; (Thailand/16681/1984, Concentration 99.9 uM, Number of replicates 2.0, Standard deviation 2.6483447678271466 %) 14.1%.

In the case of `CC(=O)N[C@@H](CCCCN)C(=O)Nc1cccc(Cc2cccc3c(CO)cc(C)nc23)c1`, the inhibition is, setting by setting: (Thailand/16681/1984, Concentration 49.95 uM, Number of replicates 2.0, Standard deviation 0.858525740782908 %) -3.5%; (Thailand/16681/1984, Concentration 99.9 uM, Number of replicates 2.0, Standard deviation 1.064156674332285 %) 6.38%.
